Screens from PubChem.
p53 reactivation = re-activators of mutant p53. H1299 p53-A138V BP100-luciferase reporter, luminescence, 24 h. 320,000 tested, 0.063% active. Potency, µM (doses to about 92.2 µM), for inactives: at the highest dose activity change, positive = activation, usual class: activators. AID 504706; active means well fitted activation curve with a large enough effect; inconclusive means small, poorly fitted or top-dose-only effect; inactive means no such curve, though single readings can be large or run the other way; further: potency means the concentration at half of the fitted maximal effect; % of control where 0% means no effect; nearly all actives have a fitted effect of over 45% in size
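H1299 (p53-null), stable ts p53-A138V + BP100-Luc; 1000 cells/well, Opti-MEM/10% FBS; cpd 4 pt, 1:5; 24 h, 37 deg C, 5% CO2; detection reagent 10 min RT; luminescence.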
KCNH2 WT inh = inhibitors of human wildtype KCNH2 potassium channel; activity change, % at 1.84 µM; U2OS, BacMam KCNH2, thallium flux FluxOr; active compounds read low; 340,000 tested, 0.37% active; Q12809;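 active means maximum activity change below -70%; inconclusive means maximum activity change between -70% and -50%; inactive means maximum activity change above -50%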; further: on the % scale 0 is the no-effect control and ±100 the full control effect
Target sequence (Q12809 whole entry, looked up): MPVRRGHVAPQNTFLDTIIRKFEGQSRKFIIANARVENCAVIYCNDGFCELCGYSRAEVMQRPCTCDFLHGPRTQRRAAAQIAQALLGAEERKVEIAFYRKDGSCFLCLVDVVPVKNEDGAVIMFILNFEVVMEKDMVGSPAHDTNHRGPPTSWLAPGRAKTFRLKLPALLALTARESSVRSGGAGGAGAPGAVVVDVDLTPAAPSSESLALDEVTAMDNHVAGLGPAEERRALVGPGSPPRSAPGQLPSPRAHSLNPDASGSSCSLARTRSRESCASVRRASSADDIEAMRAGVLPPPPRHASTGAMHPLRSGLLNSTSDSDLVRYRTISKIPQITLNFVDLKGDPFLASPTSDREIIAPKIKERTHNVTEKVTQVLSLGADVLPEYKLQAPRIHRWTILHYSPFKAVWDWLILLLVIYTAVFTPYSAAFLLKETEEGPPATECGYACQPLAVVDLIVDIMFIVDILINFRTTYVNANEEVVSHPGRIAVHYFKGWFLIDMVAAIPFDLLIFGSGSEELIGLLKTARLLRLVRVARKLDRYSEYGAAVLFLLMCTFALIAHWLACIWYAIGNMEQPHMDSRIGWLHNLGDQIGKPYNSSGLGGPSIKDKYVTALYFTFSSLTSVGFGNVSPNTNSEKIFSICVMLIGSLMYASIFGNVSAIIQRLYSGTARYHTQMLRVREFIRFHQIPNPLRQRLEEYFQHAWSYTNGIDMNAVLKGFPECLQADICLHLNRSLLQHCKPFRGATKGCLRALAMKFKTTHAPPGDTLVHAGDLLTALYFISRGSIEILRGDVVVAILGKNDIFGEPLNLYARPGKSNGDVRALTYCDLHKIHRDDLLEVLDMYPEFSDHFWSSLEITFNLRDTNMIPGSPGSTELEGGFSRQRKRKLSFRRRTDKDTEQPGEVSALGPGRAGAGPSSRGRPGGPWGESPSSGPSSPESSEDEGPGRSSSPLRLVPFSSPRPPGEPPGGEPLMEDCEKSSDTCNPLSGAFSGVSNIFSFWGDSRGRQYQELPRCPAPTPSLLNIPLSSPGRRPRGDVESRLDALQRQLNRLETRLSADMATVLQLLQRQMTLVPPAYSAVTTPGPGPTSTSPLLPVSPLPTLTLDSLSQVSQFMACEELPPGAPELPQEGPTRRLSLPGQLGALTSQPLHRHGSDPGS
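U2OS cells transduced with wild-type KCNH2 virus are loaded with FluxOr dye for 45 min, and thallium flux is measured in kinetic reads before and after stimulation buffer. Rate constants are normalized to DMSO controls.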
ClpP mod = qHTS Assay for Activators of ClpP | ATP-dependent Clp protease proteolytic subunit (Bacillus subtilis (strain 168)), P80244 | purified B. subtilis ClpP, FRET peptide cleavage, 20 min | Potency, µM (doses to about 57.5 µM), for inactives: at the top dose activity change, negative = active | 340,000 tested, 1.9% active; active means well fitted falling curve with a large enough effect; inconclusive means small, poorly fitted or top-dose-only effect; inactive means no such curve, though single readings can be large or run the other way; further: potency means the concentration at half of the fitted maximal effect; the source files actives as falling curves though it sought activators and does not explain the sign; nearly all actives have a fitted effect of over 65% in size
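Purified B. subtilis ClpP, 10 microg/mL final in Tris/HCl pH8 with KCl, BSA, glycerol and Tween-20, cleaved an Abz/nitrotyrosine-quenched decapeptide. Fluorescence (ex 320, em 430) was read at 0 and 20 min at room temperature. Delta was normalized to 5.8 microM ADEP and DMSO/no-enzyme controls.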
TRPV1 PAM = potentiators of human vanilloid receptor 1 (TRPV1); potentiation, % at 8.33 µM; TRPV1-expressing cells, Fluo-8 calcium influx, capsaicin EC20 potentiation; 320,000 tested, 0.02% active; in the data active means potentiation above about 80%; inconclusive means between about 30% and that limit; further: 0% is about no effect
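Cells expressing TRPV1 were dye-loaded with Fluo-8 and read kinetically: 10 s baseline, 3 min after compound (agonist portion), then 2 min after EC20 capsaicin (allosteric enhancer portion). Calcium-bound dye fluorescence at 480/520 nm.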
TRPV1 agonist = agonists of human vanilloid receptor 1 (TRPV1) | Q8NER1 | TRPV1-expressing cells, Fluo-8 calcium influx, agonist mode | activation, % at 8.33 µM | 320,000 tested, 0.19% active | AID 540275; in the data active means activation above about 80%; inconclusive means between about 30% and that limit; further: 0% is about no effect
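Cells expressing TRPV1 were dye-loaded with Fluo-8 and read kinetically: 10 s baseline, 3 min after compound (agonist portion), then 2 min after EC20 capsaicin (allosteric enhancer portion). Calcium-bound dye fluorescence at 480/520 nm.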
KCNH2 3.1 block = KCNH2 3.1 (human) potassium channel inhibition; U2OS KCNH2 3.1, thallium flux FluxOr; active compounds read low; activity change, % (tested at about 1.8 µM); 340,000 tested, 0.95% active;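 active means maximum activity change below -70%; inconclusive means maximum activity change from -70% to -50%; inactive means maximum activity change above -50%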;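 further: thallium influx rate constant from kinetic fluorescence after stimulation buffer; on the % scale 0 is the no-effect control and ±100 the full control effect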
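Virally transduced U2OS (3.1 isoform, 4 h infection in dark at RT) → overnight 37 C → FluxOr + Red40 in HBSS/HEPES, 45 min → stimulation buffer, 2 min kinetic read → rate constant vs DMSO controls.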
* marks the source's active call; other numbers are inactive results; i = inactive; ? = inconclusive; . = not tested or not shown. Compounds with a hit are over-represented: about 2.6% of the library has one in this group of screens.

SMILES | p53 reactivation | KCNH2 WT inh | ClpP mod | TRPV1 PAM | TRPV1 agonist | KCNH2 3.1 block
COc1ccc(CN2CCCC(C(=O)N(C)Cc3ccccc3)C2)cc1OC (configuration not stated) | 12% | -9 | -6% | 2 | -1 | -75*
Cc1cc(CN(C)C(=O)CC2C(=O)NCCN2Cc2c(F)cccc2Cl)n[nH]1 (configuration not stated) | 0% | -79* | . | 17 | 4 | -15
COc1ccc(C(=O)Nc2ccc(N3CCCC3)cc2)cc1 | 4% | 6 | 2% | -17 | ? | 1
COc1ccccc1-n1c(-c2ccc(NS(C)(=O)=O)cc2)n[nH]c1=S | 2% | -7 | 28µM* | -11 | 2 | -10
O=C(CCCOc1ccc(Cl)cc1Cl)Nc1ccncc1 | -1% | 8 | -1% | -1 | 80* | 10
Cc1ccccc1C(=O)Nc1c(C)nc2ccccn2c1=O | . | . | -25% | . | . | .
Cc1ccc(-n2nc3c(c2NC(=O)c2ccc(F)c(F)c2)CS(=O)(=O)C3)cc1 | -9% | 5 | 28µM* | -3 | 4 | -32
Cc1cc(=O)[nH]c(SCC(=O)NCC2CCCO2)n1 (configuration not stated) | -3% | -235* | 1% | 5 | -1 | -20
Cc1ccccc1-c1nc(CS(=O)(=O)CC(=O)NCCN2CCOCC2)c(C)o1 | -5% | -9 | -2% | 12 | 0 | -10
CCOC(=O)CN1C(=O)C(=O)N(Cc2c(Cl)cccc2Cl)C1=O | 1% | -7 | . | -7 | 1 | -8
CCOc1nc(-c2ccccc2)ccc1-c1noc(-c2cccs2)n1 | 5% | -4 | 25µM* | -12 | ? | 10
c1ccc(-c2nc3ccccc3[nH]2)cc1 | . | -1 | 4% | 2 | 13 | 0
CC1=C(C(=O)N(C(C)C)C(C)C)CC(CC(=O)NC2CCCC2)C(=O)N1Cc1ccc(C(C)(C)C)cc1 (configuration not stated) | . | . | 0% | . | . | .
C[C@@]12CC[C@@H](C3=C(CCC3)C1)N2c1ccccc1 | . | . | 0% | . | . | .
Cc1cc(=O)oc2cc(OC(C)C(=O)O)c(Cl)cc12 (configuration not stated) | -1% | -5 | 28µM* | -8 | -9 | -2
O=C(c1cc2ccccc2oc1=O)N(Cc1cccs1)C1CCS(=O)(=O)C1 (configuration not stated) | ? | -174* | -14% | -2 | 2 | -163*
COC(=O)CC1Oc2ccccc2-n2cc(-c3ccc(F)cc3)nc21 (configuration not stated) | . | . | 14% | . | . | .
Cc1cc2c(cc1C)N[C@]1(C[C@H]3CCCC(=O)N4CC[C@@H](C1)[C@@H]34)C(=NC1CCCCC1)N2 | . | . | 2% | . | . | .
CCn1c(SCC(=O)NC2CCCCC2)nc2ccccc2c1=O | 11% | 1 | -1% | -6 | 8 | 8
COc1ccccc1C(c1nnnn1CC1CCCO1)N1CCC(C(N)=O)CC1 (configuration not stated) | -12% | -5 | -1% | 4 | 3 | -2
O=C(CN1CCN(Cc2ccc(Cl)cc2)CC1)N/N=C/C=C/c1ccccc1[N+](=O)[O-] | 17% | -36 | 0% | -3 | 4 | -91*
Cc1sc(-c2cc3ccccc3oc2=O)nc1-c1ccc(Cl)c(Cl)c1 | . | . | -11% | . | . | .
Cn1c(C(=O)N2CCN(c3ccc([N+](=O)[O-])cc3)CC2)cc2c(=O)[nH]c3ccccc3c21 | -2% | -71* | . | 5 | -1 | -96*
O=C(NCCCN1CCN(CCCNC(=O)c2cccc(Cl)c2)CC1)c1cccc(Cl)c1 | -8% | -100* | -2% | 2 | -1 | -89*
COC(=O)c1ccc(-n2nnc(-c3nsc(NC(=O)c4ccc(Cl)cc4)n3)c2C)cc1 | . | . | -3% | . | . | .
SMILES | p53 reactivation | KCNH2 WT inh | ClpP mod | TRPV1 PAM | TRPV1 agonist | KCNH2 3.1 block
COc1ccc2[nH]c(=O)c(CN(Cc3nnnn3Cc3ccccc3)CC3CCCO3)cc2c1 (configuration not stated) | -6% | 13 | 28µM* | 0 | 2 | 5
COc1ccc(CNCc2c(C(=O)O)c(C)n(Cc3ccc(Cl)cc3)c2C)c(OC)c1 | . | . | -1% | . | . | .
CC1(c2ccncc2)Nc2ccccc2-c2nc3ccccc3n21 (configuration not stated) | 6% | -10 | 28µM* | -4 | 0 | -8
COc1cccc(CN2CCC(C(=O)N3CCN(Cc4ccc5c(c4)OCO5)CC3)CC2)c1OC | 9% | 3 | 18µM* | 25 | -1 | 22
CCC(C)Sc1cc(-c2nc3ccc(C)cn3c2NCc2ccccc2)ccc1OC (configuration not stated) | . | ? | ? | . | . | -102*
CCCC[C@]12Cc3ccccc3C(O1)c1c(c3ccccc3oc1=O)O2 | . | . | . | i | i | .
C1=Cc2ccccc2/C1=C\c1ccc2c(c1)OCO2 | . | . | 0% | . | . | .
CCN(CC)CCCNC(=O)Cn1c(-c2cccs2)cc2cc(Cl)ccc21 | . | . | 28µM* | . | . | .
CN(C)S(=O)(=O)Nc1cccc(Br)c1 | -5% | -126* | -1% | 4 | 2 | -1
Cc1ccc(S(=O)(=O)c2cn(Cc3ccccc3)c3cc(N4CCCC4)c(F)cc3c2=O)cc1C | . | . | 13µM* | . | . | .
CCCOc1ccc(C2NC(=S)NC(C)=C2C(=O)c2ccccc2)cc1OC (configuration not stated) | -8% | -6 | -3% | -3 | -2 | -112*
CNc1nc2c(C)cccn2c(=O)c1C=NCc1ccccc1 | -3% | -6 | 28% | 10 | 2 | -1
Cc1c(NC(=S)NC(=O)c2ccc(COc3ccccc3)cc2)cccc1C(=O)O | 10% | -231* | 0% | 5 | 1 | 17
COc1cc(NC(=O)CCN2CCN(C/C=C/c3ccccc3)CC2)cc(OC)c1 | 15% | 28 | 2% | 19 | 2 | -38
CCCC(=O)c1c[nH]c(C(=O)NCCCN2CCOCC2)c1 | -3% | 3 | 25µM* | -5 | -5 | -1
COc1ccccc1/C=N/n1c(N)c(C(=O)NC2CCCCC2)c2nc3ccccc3nc21 | 8% | 3 | 44% | -2 | -1 | 3
Cc1ccc(Nc2nc(N)nc(CN3CCN(Cc4ccc5c(c4)OCO5)CC3)n2)cc1C | -7% | ? | . | 16 | -2 | -104*
CC(C)(C)c1ccc(OCC(=O)N/N=C/c2ccc(N3CCOCC3)cc2)cc1 | 0% | 0 | 35µM* | -7 | ? | -28
